Experimental data as given in PubChem BioAssay (Tox21).
Where “and” joins values, the source holds several entries; their conditions need not be identical. Identical values can stand only once. Some structures have more than one record in an assay (separate samples or runs), and their calls can disagree. Calls of active or inactive are those of the source. Entries that show only a call come without a potency. Unless noted, the call rests on the fitted dose curve; in most records, active means well fitted curve in the direction sought with a large enough effect in the repeat runs; inconclusive means weak or mixed curves; inactive means no such curve, though single readings can be large; an effect the other way counts as inactive or inconclusive.

Assays:
[1] = qHTS assay to identify small molecule antagonists of the glucocorticoid receptor (GR) signaling pathway - cell viability counter screen (AID 720693); further: nearly all actives have a fitted effect of over 55% in size
[2] = qHTS assay for identifying genotoxic compounds that show differential cytotoxicity against isogenic chicken DT40 cell lines with known DNA damage response pathways - wild type cell line (AID 743012); further: nearly all actives have a fitted effect of over 60% in size; further: potency means the concentration at half of the fitted maximal effect
Outline: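 CellTiter-Glo luminescence readout of viability in wild type DT40 cells after 40 h compound exposure at 37 C/5% CO2; 300 cells/well; reagent incubated 30 min at room temperature before reading.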

[3] = qHTS assay for identifying genotoxic compounds that show differential cytotoxicity against isogenic chicken DT40 cell lines with known DNA damage response pathways - Rev3 mutant cell line (AID 743014); further: nearly all actives have a fitted effect of over 55% in size; further: potency means the concentration at half of the fitted maximal effect
[4] = qHTS assay for identifying genotoxic compounds that show differential cytotoxicity against isogenic chicken DT40 cell lines with known DNA damage response pathways - Rad54/Ku70 mutant cell line (AID 743015); further: nearly all actives have a fitted effect of over 60% in size; further: potency means the concentration at half of the fitted maximal effect
[5] = qHTS assay to identify small molecule antagonists of the androgen receptor (AR) signaling pathway - cell viability counter screen (AID 743033; further: nearly all actives have a fitted effect of over 45% in size; further: potency means the concentration at half of the fitted maximal effect)
[6] = qHTS assay to identify small molecule antagonists of the androgen receptor (AR) signaling pathway using the MDA cell line - cell viability counter screen (AID 743041; further: nearly all actives have a fitted effect of over 45% in size; further: potency means the concentration at half of the fitted maximal effect)
Outline: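 Cytotoxicity counter screen: MDA-kb2 AR-luc cells, compound + R1881, 16 h, 37C, 0% CO2; CellTiter-Fluor added at 15.5 h, fluorescence read after 30 min.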

[7] = qHTS assay to identify small molecule antagonists of the thyroid receptor (TR) signaling pathway - cell viability counter screen (AID 743064); further: nearly all actives have a fitted effect of over 50% in size; further: potency means the concentration at half of the fitted maximal effect
Outline: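 Same-well viability check: GH3.TRE-Luc cells stimulated with 1 nM T3 alongside test compound for 23.5 h, followed by CellTiter-Fluor fluorescence.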

[8] = qHTS assay to identify small molecule antagonists of the thyroid receptor (TR) signaling pathway (AID 743065); further: nearly all actives have a fitted effect of over 55% in size; further: potency means the concentration at half of the fitted maximal effect
Outline: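 GH3.TRE-Luc rat pituitary cells (two TREs driving luciferase) were dosed with compound, then stimulated with 1 nM T3 (final) for 23.5 h at 37 C. ONE-Glo luminescence was the read-out, with CellTiter-Fluor fluorescence as the cytotoxicity counter-screen.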

[9] = tested on: thyroid hormone receptor (rat, GH3 cells); assay: qHTS assay to identify small molecule agonists of the thyroid receptor (TR) signaling pathway (AID 743066; calls by dose curve)
[10] = qHTS assay to identify small molecule antagonists of the estrogen receptor alpha (ER-alpha) signaling pathway - cell viability counter screen (AID 743074; calls by dose curve;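 further: HEK293 cells carrying ER-alpha-UAS-bla reporter stimulated with 17beta-estradiol; nearly all actives have a fitted effect of over 45% in size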; further: potency means the concentration at half of the fitted maximal effect)
[11] = qHTS assay to identify small molecule antagonists of the estrogen receptor alpha (ER-alpha) signaling pathway using the BG1 cell line - cell viability counter screen (AID 743081);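 further: compound given together with 17beta-estradiol as the ER stimulus; nearly all actives have a fitted effect of over 45% in size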; further: potency means the concentration at half of the fitted maximal effect
[12] = molecular target: Aromatase (Homo sapiens) (UniProt P11511); assay: qHTS assay to identify aromatase inhibitors (AID 743083); further: nearly all actives have a fitted effect of over 55% in size; further: potency means the concentration at half of the fitted maximal effect
Sequence of Aromatase (Homo sapiens) (P11511 whole entry, looked up): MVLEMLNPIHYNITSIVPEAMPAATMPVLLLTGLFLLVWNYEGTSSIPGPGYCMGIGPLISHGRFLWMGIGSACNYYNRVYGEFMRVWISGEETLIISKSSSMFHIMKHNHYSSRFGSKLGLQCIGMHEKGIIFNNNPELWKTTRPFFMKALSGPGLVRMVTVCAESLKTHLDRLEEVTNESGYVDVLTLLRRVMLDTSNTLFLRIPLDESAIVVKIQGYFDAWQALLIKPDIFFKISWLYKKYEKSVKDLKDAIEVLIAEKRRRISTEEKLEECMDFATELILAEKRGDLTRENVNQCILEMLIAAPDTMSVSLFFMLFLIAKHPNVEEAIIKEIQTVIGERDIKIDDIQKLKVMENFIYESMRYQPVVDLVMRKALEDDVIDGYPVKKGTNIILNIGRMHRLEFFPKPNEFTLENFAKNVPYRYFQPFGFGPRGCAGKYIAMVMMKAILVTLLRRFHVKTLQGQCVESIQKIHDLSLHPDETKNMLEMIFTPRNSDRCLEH

[13] = molecular target: Estrogen receptor (Homo sapiens) (UniProt P03372); assay: qHTS assay to identify small molecule antagonists of the estrogen receptor alpha (ER-alpha) signaling pathway (AID 743069; active means well fitted curve in the direction sought with a large enough effect in the signal ratio in the repeat runs, not every such curve was filed as active; inconclusive means weak or mixed curves, or effect the other way; inactive means no such curve, though single readings can be large or run the other way; the % refers to the signal ratio)
Sequence of Estrogen receptor (Homo sapiens) (P03372 whole entry, looked up): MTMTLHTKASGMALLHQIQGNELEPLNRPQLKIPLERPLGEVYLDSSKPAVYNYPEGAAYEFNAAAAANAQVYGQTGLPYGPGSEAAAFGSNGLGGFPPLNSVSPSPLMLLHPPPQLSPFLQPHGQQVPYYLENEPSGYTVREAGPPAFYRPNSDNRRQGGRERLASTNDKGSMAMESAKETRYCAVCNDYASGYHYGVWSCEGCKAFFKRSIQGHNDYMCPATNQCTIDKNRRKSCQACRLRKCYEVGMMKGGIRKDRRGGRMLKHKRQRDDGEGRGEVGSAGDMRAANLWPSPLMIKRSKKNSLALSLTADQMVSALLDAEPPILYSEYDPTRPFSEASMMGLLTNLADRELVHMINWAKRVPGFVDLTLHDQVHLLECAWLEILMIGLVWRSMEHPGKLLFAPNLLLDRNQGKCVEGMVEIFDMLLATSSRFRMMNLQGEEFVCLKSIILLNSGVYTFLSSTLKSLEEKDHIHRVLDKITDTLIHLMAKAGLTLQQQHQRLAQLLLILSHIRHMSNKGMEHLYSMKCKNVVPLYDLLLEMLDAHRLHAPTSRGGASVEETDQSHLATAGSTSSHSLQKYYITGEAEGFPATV
Outline: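 Beta-lactamase FRET fluorescence is read after 2 hr at room temperature with LiveBLAzer B/G substrate. Before that, ER-alpha-bla HEK293 cells sit 4 hr after plating, then receive compound plus 17beta-estradiol and incubate 18 hr at 37C.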

[14] = molecular target: Estrogen receptor (Homo sapiens) (UniProt P03372); assay: qHTS assay to identify small molecule agonists of the estrogen receptor alpha (ER-alpha) signaling pathway (AID 743075; calls by dose curve;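 further: HEK293 GripTite cells with ER-alpha and UAS-driven beta-lactamase reporter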; further: potency means the concentration at half of the fitted maximal effect)
[15] = molecular target: Estrogen receptor (Homo sapiens) (UniProt P03372); assay: qHTS assay to identify small molecule agonists of the estrogen receptor alpha (ER-alpha) signaling pathway using the BG1 cell line (AID 743079); further: nearly all actives have a fitted effect of over 20% in size; further: potency means the concentration at half of the fitted maximal effect
[16] = qHTS assay to identify small molecule antagonists of the estrogen receptor alpha (ER-alpha) signaling pathway using the BG1 cell line (AID 743080; calls by dose curve;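 further: BG1 cells stimulated with 17beta-estradiol alongside compound; nearly all actives have a fitted effect of over 25% in size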)
Outline: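 BG1-Luc-4E2 cells (endogenous full-length ER-alpha, stable 4×ERE-luciferase) were starved 5 days in phenol-red-free medium with 10% charcoal-stripped FBS, plated 24 h, then given compound plus 17beta-estradiol for 21.5 h at 37 C; ONE-Glo luminescence read after 30 min.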

[17] = molecular target: Androgen receptor (Homo sapiens) (UniProt P10275); assay: qHTS assay to identify small molecule antagonists of the androgen receptor (AR) signaling pathway (AID 743035; active means well fitted inhibition curve with a large enough effect in the signal ratio in the repeat runs, not every such curve was filed as active; inconclusive means weak or mixed curves, or effect the other way; inactive means no such curve, though single readings can be large or run the other way; the % refers to the signal ratio; further: potency means the concentration at half of the fitted maximal effect)
Sequence of Androgen receptor (Homo sapiens) (P10275 whole entry, looked up): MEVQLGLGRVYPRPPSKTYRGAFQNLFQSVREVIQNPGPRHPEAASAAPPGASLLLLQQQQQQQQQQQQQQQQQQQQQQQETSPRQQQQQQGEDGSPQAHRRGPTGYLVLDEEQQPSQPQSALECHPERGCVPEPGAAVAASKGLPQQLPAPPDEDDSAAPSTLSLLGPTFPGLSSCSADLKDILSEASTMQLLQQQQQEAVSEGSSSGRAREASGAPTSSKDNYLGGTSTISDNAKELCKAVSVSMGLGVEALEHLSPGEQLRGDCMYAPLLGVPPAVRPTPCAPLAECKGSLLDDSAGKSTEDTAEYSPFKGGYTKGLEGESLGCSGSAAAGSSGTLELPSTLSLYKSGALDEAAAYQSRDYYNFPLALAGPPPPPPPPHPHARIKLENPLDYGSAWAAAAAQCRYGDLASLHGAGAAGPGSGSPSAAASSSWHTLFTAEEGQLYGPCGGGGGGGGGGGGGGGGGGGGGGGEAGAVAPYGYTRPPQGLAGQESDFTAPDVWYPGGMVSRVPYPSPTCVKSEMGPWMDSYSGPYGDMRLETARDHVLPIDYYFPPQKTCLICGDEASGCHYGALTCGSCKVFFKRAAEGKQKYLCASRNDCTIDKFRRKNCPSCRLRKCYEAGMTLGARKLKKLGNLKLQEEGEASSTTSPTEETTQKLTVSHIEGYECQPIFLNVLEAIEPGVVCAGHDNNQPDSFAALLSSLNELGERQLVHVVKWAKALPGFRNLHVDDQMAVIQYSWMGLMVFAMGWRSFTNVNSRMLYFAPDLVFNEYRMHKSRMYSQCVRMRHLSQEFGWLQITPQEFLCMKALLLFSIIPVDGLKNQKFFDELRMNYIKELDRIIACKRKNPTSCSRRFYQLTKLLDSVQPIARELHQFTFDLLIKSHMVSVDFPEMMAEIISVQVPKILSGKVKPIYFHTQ
Outline: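 AR-bla HEK293 reporter cells; 4 h settle at 37C/5% CO2; compound + R1881 agonist, 16 h at 37C; LiveBLAzer B/G FRET substrate 2 h RT; fluorescence intensity read. qHTS format.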

[18] = molecular target: Androgen receptor (Homo sapiens) (UniProt P10275); assay: qHTS assay to identify small molecule agonists of the androgen receptor (AR) signaling pathway (AID 743036; active means well fitted activation curve with a large enough effect in the signal ratio in the repeat runs, with a control signal flat, not every such curve was filed as active; inconclusive means weak or mixed curves, or effect the other way; inactive means no such curve, though single readings can be large or run the other way; the % refers to the signal ratio; further: potency means the concentration at half of the fitted maximal effect)
Outline: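 Agonist activity was scored by beta-lactamase reporter fluorescence in stably transfected HEK293 cells exposed to compounds for 16 h at 37C and 5% CO2. Substrate loading took 2 h at room temperature.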

[19] = molecular target: Androgen receptor (Homo sapiens) (UniProt P10275); assay: qHTS assay to identify small molecule agonists of the androgen receptor (AR) signaling pathway using the MDA cell line (AID 743040; further: nearly all actives have a fitted effect of over 20% in size; further: potency means the concentration at half of the fitted maximal effect); details: MDA-kb2 AR-luc cells, MMTV luciferase, 16 h; activity change: at 70.3 µM (top of the series), stronger effect = higher value
Outline: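 Luciferase read-out, ONE-Glo, 30 min RT. Cells: MDA-kb2 AR-luc, MMTV promoter with AR and GR response elements. Compound exposure 16 h, 37C, 0% CO2, after 5 h pre-incubation. qHTS agonist mode.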

[20] = molecular target: Androgen receptor (Homo sapiens) (UniProt P10275); assay: qHTS assay to identify small molecule antagonists of the androgen receptor (AR) signaling pathway using the MDA cell line (AID 743042; further: nearly all actives have a fitted effect of over 55% in size; further: potency means the concentration at half of the fitted maximal effect)
Outline: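 MDA-kb2 breast carcinoma cells carrying MMTV-luciferase (AR/GR responsive) were co-treated with compounds and the agonist R1881 for 16 h at 37C. Inhibition read as ONE-Glo luminescence; CellTiter-Fluor fluorescence measured in parallel for cytotoxicity.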

| Compound | Potency [1] | Potency [2] | Potency [3] | Potency [4] | Potency [5] | Potency [6] | Potency [7] | Potency [8] | Potency [9] | Potency [10] | Potency [11] | Potency [12] | Potency [13] | Potency [14] | Potency [15] | Potency [16] | Potency [17] | Potency [18] | Potency [19] | Potency [20] |
| --- | --- | --- | --- | --- | --- | --- | --- | --- | --- | --- | --- | --- | --- | --- | --- | --- | --- | --- | --- | --- |
| CC(O)CCO (stereo not given) | inactive | inactive | inactive and 68.6 µM (active) | inactive | inactive | inactive | inactive | inactive | inactive | inactive | inactive | inactive |  |  |  |  |  |  |  |  |
| CCCCC(CC)COC(=O)Cl (stereo not given) | inactive | inactive | inactive | inactive | inactive | inactive | inactive | inactive | inactive | inactive | inactive | inactive | inactive | inactive | inactive | inactive |  |  |  |  |
| CCC(C)c1ccc(O)cc1 (stereo not given) | inactive | inactive | inactive and 61.1 µM (active) | inactive and 43.3 µM (active) | inactive | inactive | inactive | inactive | inactive | inactive | inactive |  |  |  |  |  |  |  |  |  |
| c1ccc(N=Nc2ccccc2)cc1 | inactive | inactive | inactive | inactive | inactive | inactive | inactive | inactive | inactive | inactive | inactive | inactive |  |  |  |  |  |  |  |  |
| Cc1ccccc1[N+](=O)[O-] | inactive | inactive | inactive | inactive | inactive | inactive | inactive | inactive | inactive | inactive | inactive | inactive | inactive | inactive | inactive | inactive |  |  |  |  |
| C=C(C)[C@H]1Cc2c(ccc3c2O[C@@H]2COc4cc(OC)c(OC)cc4[C@@H]2C3=O)O1 | inactive | 59.6 nM (active) and 19.6 nM (active) and 8.6 nM (active) | 119 nM (active) and 11 nM (active) and 8.6 nM (active) | 75 nM (active) and 9.8 nM (active) and 8.6 nM (active) | 62.5 nM (active) and 38.9 nM (active) | 393 nM (active) and 39.1 nM (active) and 30.6 nM (active) | 841 nM (active) and 8.75 µM (active) and 4.86 µM (active) | 237 nM (active) and 34.8 nM (active) and 61.1 nM (active) | inactive | 67.4 nM (active) and 44.2 nM (active) | 7.8 µM (active) and 38.6 µM (active) | 15 µM (active) and 34.8 µM (active) and 34.4 µM (active) |  |  |  |  | 756 nM (active) and 279 nM (active) | inactive | inactive | 188 nM (active) and 24.7 nM (active) and 9.7 nM (active) |
| Brc1ccc(Oc2cc(Br)c(Br)cc2Br)c(Br)c1 | inactive | inactive | inactive | inactive | inactive | inactive | 48.9 µM (active) |  | inactive | inactive | inactive | inactive | inactive | inactive | inactive and 61.6 µM (active) | inactive |  |  |  |  |
| Nc1cccnc1 | inactive | inactive | inactive | inactive | inactive | inactive | inactive |  | inactive | inactive | inactive | inactive | inactive | inactive | inactive | inactive |  |  |  |  |
| COc1ccc(C(CN(C)C)C2(O)CCCCC2)cc1 (stereo not given) | inactive | inactive | inactive | inactive | inactive | inactive | inactive | inactive | inactive | inactive | inactive | inactive |  |  |  |  |  |  |  |  |
| CCC(=O)O[C@H]1CC[C@H]2[C@@H]3CCC4=CC(=O)CC[C@]4(C)[C@H]3CC[C@]12C | inactive | 10.1 µM (active) and 19.3 µM (active) | 11.4 µM (active) and 17.2 µM (active) | 12.7 µM (active) and 21.7 µM (active) | inactive and 49 µM (active) | inactive | inactive and 43.3 µM (active) |  | inactive | inactive | inactive | inactive |  | 3.23 µM [inconclusive] (active) and 3.47 µM [inconclusive] (active) | 22.7 nM (active) and 34.4 nM (active) | inactive |  | 0.0039 µM (active) | 1.3 nM (active) and 1.7 nM (active) | inactive |
| CCN(CC)C(=O)SCc1ccc(Cl)cc1 | inactive | 43.3 µM (active) | 21.7 µM (active) | 24.3 µM (active) | inactive | inactive | inactive |  | inactive | inactive | inactive | inactive | inactive | inactive | inactive | inactive |  |  |  |  |
| CC(C)=CC1C(C(=O)OCc2coc(Cc3ccccc3)c2)C1(C)C (stereo not given) | inactive | inactive and 38.5 µM (active) | inactive and 54.4 µM (active) | inactive and 43.2 µM (active) | inactive | inactive | inactive |  | inactive | inactive | inactive | inactive | inactive | inactive | inactive | inactive |  |  |  |  |
| O=C(NC(=O)c1c(F)cccc1F)Nc1ccc(Cl)cc1 | inactive |  | inactive | inactive | inactive | inactive | inactive | inactive | inactive | inactive | inactive | inactive | inactive | inactive | inactive and 2.43 µM (active) |  |  |  |  |  |
| Cc1ccc2c(c1N)C(=O)c1ccccc1C2=O | inactive | inactive | inactive | 24.1 µM (active) and 30.6 µM (active) | inactive | inactive | 67.8 µM (active) |  | inactive | inactive | 30.3 µM (active) and 27.3 µM (active) | inactive | inactive | 389 nM [inconclusive] (active) | 3.03 µM (active) and 4.33 µM (active) |  |  |  |  |  |
